# PubChem BioAssay AID687 (PCMD, 2007)
# The whole screen tested about 33,000 compounds, of which about 95 (0.3%) were called active. The entries come from a sample that favours actives as a whole. Unmarked numbers belong to inactive results.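 The calls were made as follows: active = inhibition above 40% in the primary screen; inactive = the rest.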
# Target: Coagulation factor XI (Homo sapiens) (UniProt P03951)
# Assay: human FXIa protease inhibitors, primary screen, biochemical, single compound per well (AID 687);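 also: 0% = enzyme without compound and 100% = blank wells lacking enzyme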
# Settings: purified human FXIa, fluorogenic AMC substrate cleavage; at 10 µM; active compounds read high
# Coagulation factor XI (Homo sapiens), sequence (P03951 19-387 limits assumed): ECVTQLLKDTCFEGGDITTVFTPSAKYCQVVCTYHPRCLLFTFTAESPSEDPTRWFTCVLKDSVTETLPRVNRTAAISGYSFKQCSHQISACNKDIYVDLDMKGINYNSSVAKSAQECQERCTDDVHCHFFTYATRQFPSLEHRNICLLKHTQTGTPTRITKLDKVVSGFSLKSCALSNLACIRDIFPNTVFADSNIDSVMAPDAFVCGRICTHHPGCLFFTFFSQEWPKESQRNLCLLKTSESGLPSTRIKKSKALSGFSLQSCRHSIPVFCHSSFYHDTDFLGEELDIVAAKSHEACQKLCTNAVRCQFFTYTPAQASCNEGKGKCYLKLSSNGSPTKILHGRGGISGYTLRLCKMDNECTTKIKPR
# Coagulation factor XI (Homo sapiens), sequence (P03951 388-625 limits assumed): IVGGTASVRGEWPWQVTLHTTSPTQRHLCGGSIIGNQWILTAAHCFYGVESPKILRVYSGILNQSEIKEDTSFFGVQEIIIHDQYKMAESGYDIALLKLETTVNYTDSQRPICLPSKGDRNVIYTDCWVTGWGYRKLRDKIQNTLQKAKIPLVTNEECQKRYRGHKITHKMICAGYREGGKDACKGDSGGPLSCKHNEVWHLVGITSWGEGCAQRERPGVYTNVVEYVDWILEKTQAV
row,Structure (SMILES),inhibition
1,CCCCN1C(=O)CC(N2CCOCC2)C1=O (stereo not drawn),4.69%
2,O=C(CCc1ccccc1)NCc1cccnc1,23.1%
3,CCOC(=O)c1ccccc1NS(=O)(=O)c1ccc(OC)cc1,-1.8%
4,O=C(c1ccc(CN2CCOCC2)cc1)N1CCN(c2ccccc2F)CC1,3.59%
5,COC(=O)C(C(=O)Nc1cccc(C)n1)C1CCCCCC1 (stereo not drawn),-11.6%
6,COc1ccc(-n2cnc3cc(NCc4ccco4)ccc32)cc1,4.4%
7,COc1ccc(C)cc1NC(=O)CCS(=O)(=O)c1cccc2nonc12,24.9%
8,COc1cc(S(=O)(=O)N(Cc2cccs2)C2CC2)ccc1-n1cnnn1,6.31%
9,CCCNC(=O)NCc1ccc(N2CCCC2=O)cc1,-4.89%
10,Cc1nc(NNC(=O)c2ccccc2)cc(-c2ccccc2)n1,-2.36%
11,O=C(CNS(=O)(=O)c1ccc(Br)s1)N1CCN(C(=O)c2ccco2)CC1,-4.45%
12,O=C(COc1ccc(Cl)cc1)NCCSc1ccccc1,6.47%
13,COc1ccccc1N(C(=O)Cn1nnc2ccccc21)C(C(=O)NCc1ccco1)c1ccc(C)o1 (stereo not drawn),-1.36%
14,S=c1nccc(-c2cc(Cl)sc2Cl)[nH]1,3.11%
15,CCN(CC)C(=O)CSc1nnc(C2CCCCC2)o1,5.02%
16,CCOc1ccc(C(=O)Nc2ccncc2)cc1,-1.05%
17,Cn1nnnc1SCC(=O)N1CCN(C(c2ccccc2)c2ccccc2)CC1,-3.99%
18,Nc1nc(SCc2ccccc2Cl)n[nH]1,-1.35%
19,CCn1c(SCC(=O)Nc2ccc(OC)c(OC)c2)nnc1-c1c[nH]c2ccccc12,7.43%
20,COc1ccc(O)c(C(=O)c2cnc3onc(C(C)C)c3c2)c1,-2.11%
21,Cc1cc(=O)oc(C)c1C(=O)N1CCCCC1,32.7%
22,CC(NC(=O)Nc1ccccc1)c1ccccc1 (stereo not drawn),-3.02%
23,Cc1ccc(C2(C(F)(F)F)N=C3Sc4cc(C)cc(C)c4N3C(=O)N2)cc1 (stereo not drawn),-3.09%
24,CCOC(=O)c1c(N)sc(C(C)=O)c1C,5.4%
25,COCCn1c(=S)[nH]c2cc(C(=O)NCCc3ccc(OC)c(OC)c3)ccc2c1=O,1.93%
26,Cc1ccc(S(=O)(=O)c2c(COC(=O)c3cccc(Cl)c3)c(-c3ccccc3)nn2C)cc1,6.1%

row,Structure (SMILES),inhibition
1,Cc1nnc(SCC(=O)N2CCc3ccccc3C2)s1,21.3%
2,COc1ccc(N/N=C2/CCCCC2=O)cc1,19.4%
3,O=C(NC1CCCCC1)c1ccc(CNc2c(N3CCOCC3)c(=O)c2=O)cc1,-0.69%
4,O=C(CN1CCSCC1)N/N=C/c1ccc(F)cc1,-8.31%
5,COc1ccc(-c2cc3nc(C)c(CCC(=O)NC(C)CCc4ccco4)c(C)n3n2)c(OC)c1 (stereo not drawn),0.38%
6,COc1ccc(Cl)cc1C(=O)Nc1ccc(N(C)C(C)=O)cc1,13.5%
7,Cc1ccc(OCC(=O)N/N=C\c2ccco2)c(C)c1,8.22%
8,Cc1cc(C(=O)OC(C)C(=O)Nc2cccc(S(=O)(=O)N3CCOCC3)c2)c(C)o1 (stereo not drawn),-5.93%
9,CCCOc1cccc(C(=O)Nc2nnn(CCC)n2)c1,-6.61%
10,COc1ccc(N(CC(=O)NC2CCCCC2)S(=O)(=O)c2c(C)[nH]c(=O)[nH]c2=O)cc1,8.86%
11,COc1ccc(C(=O)CSc2nccc(=O)[nH]2)cc1,4.89%
12,COc1ccc(-c2nnc(SCC(=O)c3ccc4c(c3)OCCO4)o2)cc1,-2.7%
13,Cc1cccc(N2CCN(S(=O)(=O)c3ccc4[nH]c(=O)c(=O)[nH]c4c3)CC2C)c1 (stereo not drawn),-6.46%
14,CC(C)NC(=O)CSc1ccccc1C(=O)NCc1ccc2c(c1)OCO2,6.02%
15,CCCC(O)(c1ccc(OC)cc1)C(CN(C)C)c1ccccc1 (stereo not drawn),-1.37%
16,N#Cc1c(N)nc2c3c(sc(=N)c2c1N)NC(=O)CC3c1ccccc1Cl (stereo not drawn),40.9% (active)
17,COC(C)(C)[C@]12CC(O)(C(C)C)ON1[C@H]1CCCCC1N2O (stereo partly drawn),0.57%
18,CCOc1ccc(C(O)Cc2nc3ccccc3n2C)cc1 (stereo not drawn),4.61%
19,O=C(CSCc1ccccc1)N1CCc2ccccc21,1.56%
20,CCCCSc1[nH]c(=O)c(C(=O)OCC)cc1C#N,-3.65%
21,O=C(O)CSCc1ccc(C(=O)O)o1,0.52%
22,CCOC(=O)C1=C(CSc2nccn2C)NC(=O)NC1c1ccc(OC)cc1 (stereo not drawn),-6.24%
23,COC(=O)C1C(=O)NCC1c1ccc(C)cc1 (stereo not drawn),8.67%
24,Cc1cc(C)cc(OCc2nnc(SCC(=O)OC3CCCCC3)o2)c1,2.82%
25,Cc1cc(C)n(-c2nnc(C)n2NC(=O)c2cccc(Cl)c2)n1,-1.74%
26,COc1ccc(CN2CCn3ncc(C(=O)Nc4ccc(Cl)cc4Cl)c3C2=O)cc1,8.32%

row,Structure (SMILES),inhibition
1,C/C(=N\NS(=O)(=O)c1ccc(Br)cc1)c1cccs1,7.3%
2,COC(=O)CNS(=O)(=O)c1ccc(OC)cc1,0.19%
3,Oc1ccccc1CNc1ncc(Br)cc1Br,-10.8%
4,CC1CCC(N2CC(=O)N(Cc3ccc4c(c3)OCO4)C(c3ccc(F)cc3)C2=O)CC1 (stereo not drawn),1.08%
5,CCOCc1nnc(NC(=O)CSc2ccc(C)cc2)s1,-2.27%
6,CCCC(C(=O)NCc1ccco1)N(C(=O)CNS(=O)(=O)c1ccccc1)C1CCCC1 (stereo not drawn),-1.8%
7,COc1ccc(N2CCN(C(=O)CCc3nc(-c4ccc(C)cc4)no3)CC2)cc1,8.76%
8,O=C(O)CCN=C1CCc2ccccc2N1,5.95%
9,O=[N+]([O-])c1ccc(Oc2ccc(F)cc2Br)c2ccncc12,-2.08%
10,O=C(NCCOc1ccccc1)c1ccccc1,-5.53%
11,CCOC(=O)c1ccc(COC(=O)CCc2nc(-c3ccccc3)c(-c3ccccc3)o2)cc1,-0.92%
12,CC(=O)OC(C(=O)NCCc1ccccc1)c1cccnc1 (stereo not drawn),4.94%
13,O=C(Nc1ccc(Sc2ccc(Br)cc2)cc1)c1ccco1,5.67%
14,Cc1cccc(NC(=O)CN2C(=O)CNC2=O)c1,7.39%
15,Cc1ccc(CNC(=O)CCNS(=O)(=O)c2cccc3nonc23)cc1,-10.4%
16,O=c1c2ccccc2nc(N/N=C/c2ccccc2)n1O,6.82%
17,CC(=O)Nc1ccc(NC(=O)CSCc2cnn(-c3ccccc3)c2-n2cccc2)cc1,6.64%
18,CCC(CC)C(=O)N1CC(=O)Nc2ccc(Br)cc2C1c1ccccc1 (stereo not drawn),-3.26%
19,CCC1(C)Cc2c(sc3nc(SC)nc(N)c23)CO1 (stereo not drawn),14.2%
20,O=C(CC1NCCNC1=O)Nc1ccc(Oc2ccccc2)cc1 (stereo not drawn),0%
21,COC(=O)c1cccc(-n2[nH]nnc2=S)c1,8.73%
22,O=C(NCc1ccccc1)[C@@H]1CSC2c3ccccc3C(=O)N21 (stereo partly drawn),-6.84%
23,CC(=O)Nc1ccc(S(=O)(=O)N2CCN(C3CCCCCCC3)CC2)cc1,0.06%
24,COC(=O)c1ccc(CSc2ccc3nnc(-c4ccccc4)n3n2)o1,1.01%
25,CCOc1ccccc1NC(=O)Nc1cc(OC)ccc1OC,-0.13%
26,COc1ccc(N2CCN(C(=O)CNC(=O)c3ccc(C(C)(C)C)cc3)CC2)cc1,0.23%

row,Structure (SMILES),inhibition
1,CC1CCCCC1NC(=O)C1CCCN1S(=O)(=O)c1cccc2nsnc12 (stereo not drawn),7.4%
2,C=CCn1c(N)cc(=O)nc1SCC(=O)Nc1cccc2ccccc12,9.45%
3,Cc1ccsc1C(=O)OCC(=O)c1cc2ccccc2o1,3.48%
4,O=C(CCCn1c(SCC(=O)c2ccccc2)nc2ccccc2c1=O)NCC1CCCO1 (stereo not drawn),7.29%
5,O=C(O)c1cc2ccccc2c(=O)s1,3.97%
6,Cc1ccc(-c2csc(NC(=O)c3cccs3)n2)cc1,-11.7%
7,COc1cccc(OC)c1C(=O)Nc1ccc(N2CCCCC2)cc1,4.14%
8,CCc1ccc(CNC(=O)CCc2nc(-c3cccs3)no2)cc1,5.18%
9,O=c1nc(N2CCOCC2)nc2n1CCO2,0.16%
10,CCc1ccc(CNC(=O)C2CC(=O)N(CCc3ccc(C)cc3)C2)cc1 (stereo not drawn),1.74%
11,O=C1C=C(NCCNc2c(F)c(F)c(CO)c(F)c2F)CCC1,-9.07%
12,Cc1cc(=O)oc2ccc(OCC(=O)O)cc12,-9.94%
13,CCOc1ccc(NC(=O)CCS(=O)(=O)c2ccc3c(c2)CCCN3C(=O)CC)cc1,19.3%
14,O=C(Nc1ccc(S(=O)(=O)N2CCc3ccccc3C2)cc1)c1ccccc1,4.52%
15,Cc1ccc(OCCCC(=O)Nc2ccc(N3CCOCC3)cc2)cc1,3.13%
16,COc1ccc(-c2cn(-c3ccc(C)cc3)c(=O)n2CC(=O)Nc2ccc(OC)c(OC)c2)cc1,-1.74%
17,Cn1c(N)c(C(=O)COC(=O)C23CC4CC(CC(C4)C2)C3)c(=O)n(C)c1=O,21.8%
18,COc1ccccc1NC(=O)C1CCCN(c2cc(C)nc3ncnn23)C1 (stereo not drawn),-7.53%
19,CC1CN(S(=O)(=O)c2ccccc2)C(C)CN1S(=O)(=O)c1ccccc1 (stereo not drawn),1.71%
20,COc1ccc(C(=O)NNC(=O)c2cnccn2)cc1[N+](=O)[O-],-1.41%
21,O=C(Cc1ccc(-n2c(=O)[nH]c3ccccc3c2=O)cc1)N1CCN(c2cccc(Cl)c2)CC1,3.03%
22,OCCN1CCOCCOCCN(CCO)CCN(CCO)CC1,29.9%
23,CCc1cccc(C)c1N(C(=O)Cn1c(CO)nc2ccccc21)C(C)COC (stereo not drawn),20.8%
24,O=c1c2ccccc2nc2n1C1(CCCCC1)Cc1ccccc1-2,-5.48%
25,COc1ccc2oc(=O)c(C(=O)N3CCCc4ccccc43)cc2c1,2.52%
